Experimental findings from PubChem BioAssay (Tox21) are described below.

The nature of test [1]: qHTS RealTime-Glo MT Cell Viability Assay in HEK293 cells - 16 hour (AID 1224872). Note: nearly all actives have a fitted effect of over 50% in size. Note: potency is the fitted concentration of half-maximal effect. A digest of the protocol: (§1)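 Reads taken at 0, 8, 16, 24, 32 and 40 h from the same wells. HEK293 cells (600/well) carried RealTime-Glo reagents from seeding, with compound added after a 5 h settle at 37 C.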
Test [2] can be described thus: qHTS RealTime-Glo MT Cell Viability Assay in HEK293 cells - 40 hour (AID 1224874). Note: nearly all actives have a fitted effect of over 50% in size. Note: potency is the fitted concentration of half-maximal effect. Particulars: RealTime-Glo luminescence; max response: hits give low values. The method, boiled down: (§2)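 600 cells/well were plated with the nonlytic NanoLuc/prosubstrate reagent, pre-incubated 5 h, then given 23 nL of compound in DMSO. Incubation at 37 C for 40 h, with luminescence from viable-cell-reduced substrate read repeatedly from 0 h.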

Test [3] in a line: A CellTox Green Cytotoxicity Assay to monitor cytotoxicity in HepG2 cells - 16 hour (AID 1224876). Note: nearly all actives have a fitted effect of over 45% in size. Note: potency is the fitted concentration of half-maximal effect. The method, boiled down: (§3)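 HepG2 cells, 600/well, preincubated 5 h with CellTox Green dye, then exposed to Tox21 compounds in DMSO at 37 C for up to 40 h. Dead-cell DNA fluorescence read at the indicated time point.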
Test [4] can be described thus: qHTS RealTime-Glo MT Cell Viability Assay in HepG2 cells - 32 hour (AID 1224877). Note: nearly all actives have a fitted effect of over 55% in size. Note: potency is the fitted concentration of half-maximal effect. A digest of the protocol:
(§4)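 HepG2 suspension premixed with RealTime-Glo reagents is plated at 600 cells per well and left 5 h at 37 C/5% CO2. Compounds in DMSO then go in, and bioluminescence reflecting viable cell number is recorded over 40 h.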

The nature of test [5]: A CellTox Green Cytotoxicity Assay to monitor cytotoxicity in HepG2 cells - 24 hour (AID 1224878). Note: nearly all actives have a fitted effect of over 45% in size. Note: potency is the fitted concentration of half-maximal effect. The method, boiled down:
as §3

The nature of test [6]: qHTS RealTime-Glo MT Cell Viability Assay in HEK293 cells - 0 hour (AID 1224880). Note: top concentration of the series differs between compounds; nearly all actives have a fitted effect of over 45% in size. A digest of the protocol: as §2
A short description of test [7]: A CellTox Green Cytotoxicity Assay to monitor cytotoxicity in HEK293 cells - 8 hour (AID 1224884). Note: nearly all actives have a fitted effect of over 35% in size. Note: potency is the fitted concentration of half-maximal effect. A digest of the protocol:
(§5)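 HEK293 cells, 600/well, were preincubated 5 hours and then exposed to compounds at 37 C for up to 40 hours. A cell-impermeant cyanine dye staining dead-cell DNA was read by fluorescence at 0, 8, 16, 24, 32 and 40 h time points.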

Test [8] is described as follows: qHTS RealTime-Glo MT Cell Viability Assay in HepG2 cells - 16 hour (AID 1224885). Note: nearly all actives have a fitted effect of over 50% in size. Note: potency is the fitted concentration of half-maximal effect. The method, boiled down:
as §4

The nature of test [9]: qHTS RealTime-Glo MT Cell Viability Assay in HEK293 cells - 24 hour (AID 1224886). Note: nearly all actives have a fitted effect of over 50% in size. Note: potency is the fitted concentration of half-maximal effect. A digest of the protocol: as §1
Test [10] in a line: qHTS RealTime-Glo MT Cell Viability Assay in HepG2 cells - 0 hour (AID 1224889). Note: nearly all actives have a fitted effect of over 50% in size. The method, boiled down: as §4
A short description of test [11]: A CellTox Green Cytotoxicity Assay to monitor cytotoxicity in HepG2 cells - 8 hour (AID 1224890). Note: nearly all actives have a fitted effect of over 45% in size. A digest of the protocol:
as §3

Test [12] can be described thus: qHTS RealTime-Glo MT Cell Viability Assay in HepG2 cells - 8 hour (AID 1224873). Note: nearly all actives have a fitted effect of over 55% in size. A digest of the protocol: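 HepG2 cells mixed with RealTime-Glo MT reagents (NanoLuc plus cell-permeant prosubstrate) were seeded at 600 cells/well, incubated 5 h at 37 C/5% CO2, then pinned with compounds in DMSO; nonlytic luminescence tracked viability during 40 h treatment.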
Test [13] in a line: A CellTox Green Cytotoxicity Assay to monitor cytotoxicity in HEK293 cells - 24 hour (AID 1224875). A digest of the protocol:
as §5

Test [14] can be described thus: A CellTox Green Cytotoxicity Assay to monitor cytotoxicity in HepG2 cells - 40 hour (AID 1224879). Note: nearly all actives have a fitted effect of over 40% in size. Note: potency is the fitted concentration of half-maximal effect. A digest of the protocol: as §3
Test [15] is described as follows: A CellTox Green Cytotoxicity Assay to monitor cytotoxicity in HepG2 cells - 0 hour (AID 1224882). Note: nearly all actives have a fitted effect of over 35% in size. A digest of the protocol: as §3
Test [16] in a line: A CellTox Green Cytotoxicity Assay to monitor cytotoxicity in HepG2 cells - 32 hour (AID 1224883). Note: nearly all actives have a fitted effect of over 50% in size. Note: potency is the fitted concentration of half-maximal effect. A digest of the protocol: as §3
Test [17] in a line: qHTS RealTime-Glo MT Cell Viability Assay in HEK293 cells - 8 hour (AID 1224887). Note: nearly all actives have a fitted effect of over 50% in size. Note: potency is the fitted concentration of half-maximal effect. The method, boiled down: as §2
Test [18] can be described thus: A CellTox Green Cytotoxicity Assay to monitor cytotoxicity in HEK293 cells - 16 hour (AID 1224888). Note: nearly all actives have a fitted effect of over 35% in size. A digest of the protocol:
as §5

Test [19] in a line: A CellTox Green Cytotoxicity Assay to monitor cytotoxicity in HEK293 cells - 32 hour (AID 1224881). Note: nearly all actives have a fitted effect of over 40% in size. Note: potency is the fitted concentration of half-maximal effect. A digest of the protocol: as §5

A number with no mark means an inactive call. Inconclusive results are not listed. The source made the active and inactive calls. Calls come from the whole dose curve; as a rule, active = well fitted curve in the direction sought with a large enough effect in the repeat runs; inconclusive = weak or mixed curves; inactive = no such curve, though single readings can be large; an effect the other way counts as inactive or inconclusive.
% is set by controls: 0 for no effect and ±100 for the full control effect.

`Nc1c(Cl)cc(Cl)cc1Cl`: the Potency result in test [1], in [3], in test [4], in test [5], in [6] and in test [8] was “inactive” in each case. Further, the Potency result in test [9], in test [10] and in test [11] was “inactive” in each case. In addition, the max response in test [2] was -15.4%. Moreover, the Potency in test [7] is 21.6 µM (active).
For `Fc1ccc([C@@H]2CCNC[C@H]2COc2ccc3c(c2)OCO3)cc1`, the Potency result in [1], in test [12], in test [13], in test [15], in [7] and in test [17] was “inactive” each time. In addition, the Potency entry in [18] and in test [11] was “inactive” throughout. For the same molecule, the Potency in test [3] is 23.9 µM (active); in test [5] it was 26.8 µM (active); in [14], 26.8 µM (active); in test [16], 26.8 µM (active).
Regarding `C=C(C)C(=O)OCC(O)COc1ccc(C(C)(C)c2ccc(OCC(O)COC(=O)C(=C)C)cc2)cc1` (configuration not stated), the Potency in test [1] is 9.77 µM (active); in test [2] it was 13.8 µM (active); in [4] it was 21.9 µM (active); in test [14], 43.6 µM (active); in test [8] it was 19.5 µM (active); in test [9], 11 µM (active). Moreover, the Potency in test [17] was 11 µM (active). The Potency entry in test [13], in [3], in test [5], in test [6], in [19] and in [15] was “inactive” each time. For the same molecule, the Potency entry in test [18], in [10] and in test [11] was “inactive” each time.
Turning to `Cc1c(C)c2c(c(C)c1OC(=O)CCC(=O)O)CC[C@@](C)(CCC[C@H](C)CCC[C@H](C)CCCC(C)C)O2`, the Potency entry in test [1], in test [13], in test [19], in [15], in [7] and in [8] was “inactive” each time. Besides, the Potency result in [17] and in test [11] was “inactive” each time. Besides, the Potency in test [4] was 55.6 µM (active).
Consider `Oc1ccc2c(c1)-c1ccccc1C2`, for which the Potency result in [1], in test [4], in test [6], in test [15], in test [7] and in test [18] was “inactive” throughout. Moreover, in [10], the Potency entry is “inactive”. In addition, the Potency in test [5], in test [14] and in test [16] was 49 µM (active) in each case.
With `O=Cc1cc(O)ccc1Br`, the Potency result in test [12], in test [4], in [6], in [15], in test [7] and in test [8] was “inactive” in each case. For the same molecule, the Potency result in [17], in [18] and in test [11] was “inactive” in each case.
For the molecule `Cc1cccc2c1cc1ccc3cccc4ccc2c1c34`, the Potency entry in [12], in test [3], in test [4], in [5], in test [14] and in [16] was “inactive” in each case. Further, the Potency entry in [8], in [10] and in test [11] was “inactive” each time.
In the case of `CN(C)c1ccc(C2(c3ccc(N(C)C)cc3)OC(=O)c3cc(N(C)C)ccc32)cc1`, the Potency result in test [1], in test [13], in [3], in test [5], in test [14] and in test [6] was “inactive” each time. Further, the Potency result in [19], in test [15], in [16], in test [7], in test [9] and in test [17] was “inactive” throughout. Besides, the Potency result in test [18], in [10] and in test [11] was “inactive” each time. For the same molecule, the max response in test [2] is -1.22%.
For `O=C1CCCc2c1cc1ccc3cccc4ccc2c1c34`, the Potency in test [2] is 9.89 µM (active); in test [9], 8.82 µM (active). Besides, the Potency entry in test [13], in test [4], in [5], in test [14], in [6] and in [15] was “inactive” each time. The Potency result in [16], in test [8], in [18] and in [11] was “inactive” each time.
With `Fc1ccc(C(c2ccc(F)cc2)N2CCN(C/C=C/c3ccccc3)CC2)cc1`, the Potency in [2] was 19 µM (active). Further, the Potency result in test [13], in test [3], in [5], in [14], in test [6] and in [16] was “inactive” each time. The Potency entry in test [18], in test [10] and in test [11] was “inactive” each time.
Turning to `CCCCCCC[N+](CC)(CC)CCCCc1ccc(Cl)cc1`, the Potency result in test [12], in [13], in [6], in test [15], in [7] and in test [18] was “inactive” each time. Further, in [11], the Potency result is “inactive”. Also, the Potency in test [2] is 1.9 µM (active); in [4], 23.9 µM (active); in [5], 26.8 µM (active); in [14], 23.9 µM (active); in test [19], 5.35 µM (active); in test [16], 23.9 µM (active).
